# Laboratory results as given in PubChem BioAssay (Tox21).
# Several values for one entry are separate records, joined by “and”; a condition that tells them apart may be missing. Equal entries are not always repeated. Results filed as inconclusive are left out. Entries that show only a call come without a potency. More than one record can exist for a structure, and the calls need not agree. Activity calls are given as the source filed them. Unless noted, the call rests on the fitted dose curve; in most records, active means well fitted curve in the direction sought with a large enough effect in the repeat runs; inconclusive means weak or mixed curves; inactive means no such curve, though single readings can be large; an effect the other way counts as inactive or inconclusive.
# Columns and labels:
# [1] = qHTS assay to identify small molecule agonists of the RXR signaling pathway - cell viability counter screen (AID 1159529); further: nearly all actives have a fitted effect of over 50% in size; further: potency means the concentration at half of the fitted maximal effect
# Summary of the method: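 Same-well viability check after the LiveBLAzer FRET read: CellTiter-Glo added, luminescence measured after 30 min at room temperature. Reporter HEK 293T cells had been treated with compounds for 16 hr following a 5 hr preincubation.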
# [2] = qHTS assay to identify small molecule antagonists of the retinoid acid receptor (RAR) signaling pathway - cell viability counter screen (AID 1159551); further: nearly all actives have a fitted effect of over 35% in size; further: potency means the concentration at half of the fitted maximal effect
# Summary of the method: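 Following overnight attachment, C3RL4 reporter cells received DMSO-dissolved compounds and then retinol (1 uM final). Six hours later at 37 C, ATP content was measured by CellTiter-Glo luminescence.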
# [3] = qHTS assay to identify small molecule antagonists of the retinoic acid receptor (RAR) signaling pathway (AID 1159552; further: nearly all actives have a fitted effect of over 50% in size; further: potency means the concentration at half of the fitted maximal effect)
# Summary of the method: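 Readout: luciferase luminescence, 30 min post-reagent at RT. Setup: C3RL4 RARE reporter cells, compounds plus retinol 1 uM final, 6 hr incubation at 37 C and 5% CO2.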
# [4] = qHTS assay to identify small molecule agonists of the retinoic acid receptor (RAR) signaling pathway (AID 1159553); conditions: C3RL4 RARE luciferase reporter, agonist, 6 h; activation: at 73.3 µM (top of the series) unless noted; further: potency means the concentration at half of the fitted maximal effect
# Summary of the method: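 Cell line C3RL4, RARE luciferase reporter. Treatment: compounds in DMSO, 6 hr, 37 C, 5% CO2, after overnight plating. Detection: luminescence, 30 min RT after reagent.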
# [5] = qHTS assay to identify small molecule antagonists of the estrogen related receptor (ERR) signaling pathway from Tox21 library - cell viability counter screen (AID 1224834); further: nearly all actives have a fitted effect of over 30% in size; further: potency means the concentration at half of the fitted maximal effect
# Summary of the method: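 Viability readout (CellTiter-Fluor fluorescence, 30 min at 37 C) multiplexed with the ERR assay; cells treated 17.5 h at 37 C with compounds delivered in DMSO.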
# [6] = target: Luciferin 4-monooxygenase (Photinus pyralis) (UniProt P08659); assay: qHTS assay to identify small molecule inhibitors of firefly luciferase (AID 1224835); further: nearly all actives have a fitted effect of over 25% in size; further: potency means the concentration at half of the fitted maximal effect
# Luciferin 4-monooxygenase (Photinus pyralis), sequence (P08659 whole entry, looked up): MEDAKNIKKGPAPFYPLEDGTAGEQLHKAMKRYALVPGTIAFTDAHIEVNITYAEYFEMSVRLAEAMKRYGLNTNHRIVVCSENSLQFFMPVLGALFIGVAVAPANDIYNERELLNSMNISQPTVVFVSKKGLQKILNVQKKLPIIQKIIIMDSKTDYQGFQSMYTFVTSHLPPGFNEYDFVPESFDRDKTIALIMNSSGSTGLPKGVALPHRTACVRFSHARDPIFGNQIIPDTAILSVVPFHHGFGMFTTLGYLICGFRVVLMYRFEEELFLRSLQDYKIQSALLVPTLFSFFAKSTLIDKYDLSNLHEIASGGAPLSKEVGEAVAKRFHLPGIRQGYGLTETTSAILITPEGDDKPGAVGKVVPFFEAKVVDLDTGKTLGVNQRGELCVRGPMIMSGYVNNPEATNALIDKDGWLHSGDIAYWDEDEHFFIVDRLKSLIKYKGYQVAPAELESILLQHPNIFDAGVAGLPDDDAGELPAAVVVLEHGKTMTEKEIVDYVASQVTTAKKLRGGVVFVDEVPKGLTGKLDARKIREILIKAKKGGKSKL
# Summary of the method: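 Quantitative HTS format; KM concentrations of both substrates. Purified P. pyralis FLuc activity quantified from luminescence images.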
# [7] = qHTS assay to identify small molecule antagonists of the constitutive androstane receptor (CAR) signaling pathway - cell viability counter screen (AID 1224837); further: nearly all actives have a fitted effect of over 45% in size; further: potency means the concentration at half of the fitted maximal effect
# Summary of the method: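 Fluorescence from CellTiter-Fluor served as the viability signal. Human hepatoma HepG2 cells stably bearing hCAR and CYP2B6-2.2kb received compound plus CITCO (50 nM final) for 23 hr.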
# [8] = target: Nuclear receptor subfamily 1 group I member 3 (Homo sapiens) (UniProt Q14994); assay: qHTS assay to identify small molecule antagonists of the constitutive androstane receptor (CAR) signaling pathway (AID 1224838);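 further: HepG2 cells stably expressing hCAR with CYP2B6 luciferase reporter stimulated by CITCO; nearly all actives have a fitted effect of over 40% in size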; further: potency means the concentration at half of the fitted maximal effect
# Nuclear receptor subfamily 1 group I member 3 (Homo sapiens), sequence (Q14994 whole entry, looked up): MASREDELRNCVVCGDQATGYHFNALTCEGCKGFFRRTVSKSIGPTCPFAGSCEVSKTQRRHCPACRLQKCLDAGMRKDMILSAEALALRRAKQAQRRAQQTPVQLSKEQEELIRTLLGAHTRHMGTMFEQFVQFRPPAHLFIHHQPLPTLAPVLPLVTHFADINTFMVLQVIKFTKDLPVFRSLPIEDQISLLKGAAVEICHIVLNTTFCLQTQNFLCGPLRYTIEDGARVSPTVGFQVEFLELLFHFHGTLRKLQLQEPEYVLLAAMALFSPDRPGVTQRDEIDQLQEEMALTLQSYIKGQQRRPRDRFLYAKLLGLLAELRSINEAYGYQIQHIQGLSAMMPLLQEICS
# Summary of the method: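 Quantitative HTS in double-stable HepG2-CYP2B6-hCAR cells. After 4 h plating, cells get compound (15 concentrations) and CITCO at 50 nM final, incubate 24 h at 37 C, then ONE-Glo luminescence is read.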
# [9] = target: Nuclear receptor subfamily 1 group I member 3 (Homo sapiens) (UniProt Q14994); assay: qHTS assay to identify small molecule agonists of the constitutive androstane receptor (CAR) signaling pathway (AID 1224839); further: nearly all actives have a fitted effect of over 15% in size; further: potency means the concentration at half of the fitted maximal effect;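 on activation: HepG2 cells stably carrying human CAR and a CYP2B6 luciferase reporter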
# Summary of the method: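 In this screen, CAR-driven CYP2B6 promoter activity is measured by luminescence in HepG2-CYP2B6-hCAR cells after 24 h with test compounds and 0.75 uM PK11195 (final concentration).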
# [10] = qHTS assay to identify small molecule antagonists of the estrogen related receptor signaling pathway with the pleiotropic PPARgamma coactivator (PGC) from Tox21 10K library - cell viability counter screen (AID 1224840; active means well fitted cell-killing curve with a large enough effect in the repeat runs, not every such curve was filed as active; further: nearly all actives have a fitted effect of over 40% in size; further: potency means the concentration at half of the fitted maximal effect)
# Summary of the method: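 Compounds in DMSO, alongside positive and negative controls, were pinned onto PGC/ERR cells (2,000 per well). Exposure lasted 17.5 hours at 37 C, followed by a 30-minute CellTiter-Fluor incubation and fluorescence reading.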
# [11] = qHTS assay to identify small molecule antagonists of the estrogen related receptor signaling pathway with the pleiotropic PPARgamma coactivator (PGC) from Tox21 10K library (AID 1224841; call rule not given here; further: actives are mostly falling curves and most rising ones were filed inactive; nearly all actives have a fitted effect of over 50% in size; further: potency means the concentration at half of the fitted maximal effect)
# Summary of the method: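 Compound exposure ran 18 hours at 37 C in PGC/ERR cells (2,000/well) that had first rested 6 hours in a 37 C/5% CO2 incubator. Luciferase activity was then detected with One-Glo after a 30-minute room-temperature step.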
# [12] = qHTS assay to identify small molecule agonists of the estrogen related receptor signaling pathway with the pleiotropic PPARgamma coactivator (PGC) from Tox21 10K library (AID 1224842); further: nearly all actives have a fitted effect of over 15% in size
# Summary of the method: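 PGC/ERR reporter cells (NTP line) were seeded 2,000 per well, rested 6 h at 37 C/5% CO2, then pin-dosed with compounds in DMSO for 18 h at 37 C; luciferase read by One-Glo luminescence after 30 min at room temperature.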
# [13] = qHTS assay to identify small molecule agonists of the constitutive androstane receptor (CAR) signaling pathway - cell viability counter screen (AID 1224836); further: nearly all actives have a fitted effect of over 45% in size
# Summary of the method: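 Compound titrations (15 concentrations) went onto HepG2-CYP2B6-hCAR cells 4 h after seeding, alongside PK11195 at a final 0.75 uM; a 23 h, 37 C/5% CO2 incubation preceded CellTiter-Fluor viability measurement.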
# [14] = target: Thyrotropin receptor (Homo sapiens) (UniProt P16473); assay: qHTS assay to identify small molecule agonists of the thyroid stimulating hormone receptor (TSHR) signaling pathway (AID 1224843; calls by dose curve; further: nearly all actives have a fitted effect of over 45% in size)
# Thyrotropin receptor (Homo sapiens), sequence (P16473 whole entry, looked up): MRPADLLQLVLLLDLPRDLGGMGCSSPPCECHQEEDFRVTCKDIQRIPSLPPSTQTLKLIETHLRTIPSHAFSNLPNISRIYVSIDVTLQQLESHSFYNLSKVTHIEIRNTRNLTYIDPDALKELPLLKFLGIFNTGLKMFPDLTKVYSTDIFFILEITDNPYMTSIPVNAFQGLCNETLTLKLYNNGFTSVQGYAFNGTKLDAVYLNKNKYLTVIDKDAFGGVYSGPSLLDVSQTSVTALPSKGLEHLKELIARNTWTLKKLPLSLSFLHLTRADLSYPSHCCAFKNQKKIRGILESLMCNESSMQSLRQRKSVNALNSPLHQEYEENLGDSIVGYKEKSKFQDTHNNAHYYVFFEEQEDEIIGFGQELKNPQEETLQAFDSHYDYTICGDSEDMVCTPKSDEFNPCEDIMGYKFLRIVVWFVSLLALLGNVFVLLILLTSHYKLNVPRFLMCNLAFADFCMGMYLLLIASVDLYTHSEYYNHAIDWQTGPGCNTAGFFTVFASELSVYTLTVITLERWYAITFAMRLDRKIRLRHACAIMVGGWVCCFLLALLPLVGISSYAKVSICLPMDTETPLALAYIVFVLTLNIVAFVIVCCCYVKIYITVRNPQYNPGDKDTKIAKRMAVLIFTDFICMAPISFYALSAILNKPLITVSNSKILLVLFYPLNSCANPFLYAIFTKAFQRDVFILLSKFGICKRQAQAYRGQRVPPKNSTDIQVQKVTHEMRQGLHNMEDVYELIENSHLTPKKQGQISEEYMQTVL
# Summary of the method: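 Cell line HEK293 with TSHR; density 800/well. Exposure 30 min RT. Readout HTRF cAMP (cAMP-d2/anti-cAMP-cryptate), 1 h RT before reading.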
# [15] = qHTS assay to identify small molecule antagonists of the estrogen related receptor (ERR) signaling pathway - cell viability counter screen (AID 1224818);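 further: viability measured after 17.5 h of compound exposure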
# Summary of the method: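 Here, ERR cells are plated at 2,000 cells per well, allowed 6 h to attach, and treated with compounds in DMSO for 17.5 h at 37 C. CellTiter-Fluor is then added and fluorescence read after 30 min.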
# [16] = qHTS assay to identify small molecule antagonists of the estrogen related receptor (ERR) signaling pathway (AID 1224819;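 further: luminescence from an ERR-driven luciferase reporter measured with One-Glo reagent; nearly all actives have a fitted effect of over 50% in size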)
# Summary of the method: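 LOPAC library screened for antagonism as reduced One-Glo luminescence in ERR reporter cells (2,000/well). Compounds were added after 6 h pre-incubation and left 18 h at 37C; reading followed a 30 min room-temperature reagent step.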
# [17] = qHTS assay to identify small molecule agonists of the estrogen related receptor (ERR) signaling pathway (AID 1224820)
# Summary of the method: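 ERR reporter cell line (from NTP), 2,000 cells/well, incubated 6 h before compound addition, then 18 h at 37 C. Luminescence measured 30 min after One-Glo reagent at room temperature.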
# [18] = tested on: estrogen-related receptor alpha (ERRalpha) with PGC-1alpha coactivator, human; assay: qHTS assay to identify small molecule antagonists of the estrogen related receptor signaling pathway with the pleiotropic PPARgamma coactivator (PGC) (AID 1224821; calls by dose curve)
# Summary of the method: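 PGC/ERR reporter cell line, plated 6 h before compound addition, then exposed 18 h at 37 °C. Luciferase activity read by luminescence 30 min after One-Glo addition; decrease indicates antagonism.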
# [19] = qHTS assay to identify small molecule antagonists of the estrogen related receptor signaling pathway with the pleiotropic PPARgamma coactivator (PGC) cell viability counter screen (AID 1224822;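 further: viability read after 17.5 h compound exposure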)
# Summary of the method: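 qHTS format, DMSO compound stocks pin-transferred onto PGC/ERR cells 6 h after plating; 17.5 h exposure at 37 C, then CellTiter-Fluor fluorescence.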
# [20] = qHTS assay to identify small molecule agonists of the estrogen related receptor signaling pathway with the pleiotropic PPARgamma coactivator (PGC) (AID 1224823)
# Summary of the method: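 PGC/ERR reporter cells seeded 6 h, then exposed to compounds (23 nL in DMSO) for 18 h at 37 C. One-Glo luciferase luminescence read after 30 min at room temperature.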
SMILES,Potency [1],Potency [2],Potency [3],Potency [4],Potency [5],Potency [6],Potency [7],Potency [8],Potency [9],Potency [10],Potency [11],Potency [12],Potency [13],Potency [14],outcome [15],Potency [16],outcome [17],Potency [18],Potency [19],outcome [20]
Nc1ccc2ccccc2c1,inactive,inactive,inactive,33.2 µM (active),inactive,inactive,inactive,inactive,52.6 µM (active) and 48.6 µM (active),inactive,inactive,inactive,–,–,–,–,–,–,–,–
CC(C)(c1ccc(OCC2CO2)cc1)c1ccc(OCC2CO2)cc1 (stereo unspecified),49.6 µM (active) and inactive,inactive,inactive,inactive,inactive,inactive,inactive,inactive,inactive,–,69.5 µM (active) and inactive,inactive,inactive,inactive,–,–,–,–,–,–
OC(c1ccc(Cl)cc1)(c1cncnc1)c1ccccc1Cl (stereo unspecified),inactive,–,27.8 µM (active) and inactive,inactive,27.8 µM (active) and 43.3 µM (active),81.1 µM (active) and inactive,55.4 µM (active),62.2 µM (active) and inactive,inactive,–,24.8 µM (active) and inactive,inactive,inactive,–,–,–,–,–,–,–
CCCCCCCC[N+](C)(CCCCCCCC)CCCCCCCC,346 nM (active) and 15.5 µM (active) and 6.16 µM (active),27.3 µM (active) and 61.2 µM (active),4.85 µM (active) and 9.7 µM (active) and 13.7 µM (active),–,17.2 µM (active) and 1.72 µM (active) and 21.7 µM (active),inactive,19.3 µM (active) and 13.7 µM (active) and 17.2 µM (active),17.2 µM (active) and 15.4 µM (active),inactive,9.67 µM (active) and 1.37 µM (active) and 13.7 µM (active),–,–,–,–,–,–,–,–,–,–
COP(=S)(OC)Oc1ccc(Sc2ccc(OP(=S)(OC)OC)cc2)cc1,inactive,–,inactive,61.1 µM (active) and inactive,inactive,31.7 µM (active) and inactive,inactive,inactive,61.1 µM (active) and inactive,inactive,inactive,inactive,inactive,inactive,–,–,–,–,–,–
CC(C)Nc1nc(Cl)nc(NC(C)C)n1,inactive,inactive,–,–,inactive,inactive,inactive,inactive,inactive,–,inactive,inactive,inactive,inactive,–,–,–,–,–,–
O=[N+]([O-])/N=C1\NCCN1Cc1ccc(Cl)nc1,inactive,–,inactive,inactive,inactive,inactive,inactive,inactive,inactive,inactive,inactive,inactive,inactive,inactive,–,–,–,–,–,–
CC(C)CON=O,inactive,inactive,inactive,inactive,inactive,inactive,inactive,inactive,inactive,–,–,–,–,inactive,–,–,–,–,–,–
Cc1ccc([N+](=O)[O-])cc1,inactive,inactive,–,–,inactive,inactive,inactive,inactive,inactive,inactive,–,–,–,inactive,–,–,–,–,–,–
[Cl-].[Cl-].[Cl-].[Fe+3],inactive,inactive,–,–,inactive,–,inactive,–,–,inactive,–,–,inactive,–,–,–,–,–,–,–
CCCCOCC1CO1 (stereo unspecified),inactive,–,inactive,inactive,inactive,inactive,inactive,inactive,inactive,inactive,inactive,inactive,inactive,inactive,–,–,–,–,–,–
CCCCCCCCCCCCCl,inactive,inactive,inactive,inactive,inactive,inactive,inactive,–,–,–,–,–,–,inactive,–,–,–,–,–,–
CN(C)c1nc(=O)n(C2CCCCC2)c(=O)n1C,inactive,inactive,–,–,inactive,inactive,inactive,inactive,inactive,inactive,–,–,inactive,inactive,–,–,–,–,–,–
CN(C)P(=O)(N(C)C)N(C)C,inactive,inactive,inactive,inactive,inactive,inactive,inactive,–,–,inactive,inactive,inactive,–,inactive,–,–,–,–,–,–
CCNCC,inactive,inactive,–,–,inactive,inactive,inactive,–,–,–,inactive,inactive,–,inactive,–,–,–,–,–,–
CC(C)(O)C#N,inactive,inactive,inactive,inactive,inactive,inactive,inactive,inactive,inactive,inactive,–,–,–,inactive,–,–,–,–,–,–
N#Cc1cccnc1,inactive,inactive,–,–,inactive,inactive,inactive,inactive,inactive,inactive,inactive,inactive,inactive,inactive,–,–,–,–,–,–
CNC(=O)CSP(=S)(OC)OC,inactive,inactive,–,–,inactive,–,inactive,inactive,inactive,inactive,–,–,inactive,inactive,–,–,–,–,–,–
NC(=O)CN1CCCC1=O,inactive,inactive,inactive,–,inactive,inactive,inactive,inactive,inactive,–,inactive,inactive,inactive,–,inactive,inactive,inactive,inactive,inactive,inactive
